According to PubChem BioAssay AID686979 (National Center for Advancing Translational Sciences (NCATS), 2013):
Screen size: about 420,000 compounds; about 50,000 (12%) were called active. Entries that show only a call come without a potency. About 26% were inconclusive and are not listed. Only a selection was taken, and actives are over-represented in it overall. Unmarked numbers belong to inactive results. The call rests on the fitted dose curve; in most records, active means well fitted inhibition curve with a large enough effect; inconclusive means small, poorly fitted or top-dose-only effect; inactive means flat fitted curve, though single readings scatter.

test: qHTS for Inhibitors of human tyrosyl-DNA phosphodiesterase 1 (TDP1): qHTS in cells in presence of CPT; conditions: chicken DT40 Tdp1-/-;hTDP1 cells + 20 nM CPT, ATP luminescence, 48 h; series mostly up to 46.2 µM; further: nearly all actives have a fitted effect of over 55% in size
Procedure, shortened: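 Cell growth measured by CellTiter-Glo luminescence after a minimum 48 h, 37 C compound exposure with 20 nM CPT in Tdp1-knockout DT40 cells stably expressing hTDP1, seeded 400/well; qHTS titration format.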
Potency means the concentration at half of the fitted maximal effect.

Row | SMILES | Potency | activity change, negative = growth inhibition
1 | CCOc1ccccc1NC(=O)CCS(=O)(=O)c1cccc2nsnc12 | inactive | –
2 | Cn1c(N2CCOCC2)c(C=O)c2ccccc21 | inactive | –
3 | COc1ccc(C(c2nnnn2Cc2cccs2)N2CCN(c3ccccc3)CC2)cc1OC (stereo unspecified) | inactive | –
4 | Cn1c(CC(=O)Nc2ccc(F)cc2)nnc1SCC(=O)NC1CCCCC1 | inactive | –
5 | O=C(Nc1nnc(-c2ccccc2F)s1)c1ccccc1F | inactive | –
6 | O=C(O)c1cc(S(=O)(=O)N(Cc2ccccc2)c2cccc(C(F)(F)F)c2)ccc1Cl | inactive | –
7 | Cc1ccc(/C=C(\C#N)C(=O)Nc2cccc3ncccc23)o1 | 16.4 µM (active) | –
8 | N#CCSc1nc2c(c(=O)n1Cc1ccccc1)C1(CCCC1)Cc1ccccc1-2 | 16.4 µM (active) | –
9 | COc1cccc(NC(=O)C2CCN(c3cc(C)nc4c(-c5ccc(Cl)cc5)c(C)nn34)CC2)c1 | inactive | –
10 | O=C(Nc1ccc(Cl)cc1)Nc1ccc(Oc2cccnc2)nc1 | 18.4 µM (active) | –
11 | COC(=O)c1ccc(NC(=O)CSc2nnc(CNc3ccc(OC)cc3)n2C)cc1 | inactive | –
12 | O=C(NCCc1cccc(F)c1)C1CC(O)CN1C(=O)Nc1ccccc1 (stereo unspecified) | inactive | –
13 | CCN(C(=O)CSc1nnc(-c2ccc(OC(F)F)cc2)n1N)C1CCS(=O)(=O)C1 (stereo unspecified) | inactive | –
14 | O=C(NCc1ccccc1)C1CCN(C(=O)Cc2ccccc2)CC1 | inactive | –
15 | C=CCn1c(=S)[nH]c2nc3c(cc2c1=O)COC(C)(C)C3 | inactive | –
16 | COc1ccc(CCNC(=O)CS(=O)(=O)Cc2nc(-c3ccc(C)cc3)oc2C)cc1OC | inactive | –
17 | COC(=O)[C@H]1C[C@H](OC(=O)NCc2ccccc2)[C@@]2(O)CN(S(=O)(=O)c3ccc(C)cc3)CC2[C@H]1C(=O)OC (stereo partly specified) | inactive | –
18 | COc1cc2c(cc1OC)C(/C=C/c1ccco1)=NCC2 | 23.1 µM (active) | –
19 | COc1cc(OC)cc(C(=O)NNC(=O)Cc2cccs2)c1 | inactive | –
20 | COc1ccc(Br)cc1C1CC(=O)Nc2c1c(C)nn2-c1nc(C)cc(C)n1 (stereo unspecified) | 16.4 µM (active) | –
21 | O=C(Nc1cccc2ccccc12)N1CCN(Cc2ccc3c(c2)OCO3)CC1 | inactive | –
22 | CCN(CC)c1ccc(NC(=O)Cn2nc3c(cc2=O)CCCC3)c(C)c1 | inactive | –
23 | Cc1ccc(S(=O)(=O)Nc2nc(N)n(-c3ccccc3)n2)cc1 | inactive | –
24 | Cc1cnc(C(=O)N2CCOc3ccc(CN4CCCC(C(=O)c5cccnc5)C4)cc3C2)[nH]1 (stereo unspecified) | – | -10% [at 9.04 µM]
25 | COc1ccc(-c2cc(=O)oc3cc(OCC(=O)N(C)C4CCS(=O)(=O)C4)ccc23)cc1 (stereo unspecified) | inactive | –
26 | O=C(C(Cl)Cl)N1CCN(c2ccccn2)CC1 | inactive | –
